Data on seven compounds can be found in PubChem BioAssay (NCATS).

Inconclusive results are not listed. A number with no mark means an inactive call. Activity calls are given as the source filed them. The call rests on the fitted dose curve; in most records, active means well fitted curve in the direction sought with a large enough effect; inconclusive means small, poorly fitted or top-dose-only effect, or another doubt; inactive means no such curve, though single readings can be large; an effect the other way counts as inactive or inconclusive.

One experiment has as its system HACAT. As to the kind of experiment: qHTS assay to identify novel small-molecules to repurpose for Merkel cell carcinoma treatment (AID 1296009). Further: nearly all actives have a fitted effect of over 60% in size. The following applies: MCC and control cell lines, CellTiter-Glo viability, 72 h; at 44.8 µM (top of the series) unless noted. An outline of the steps:
(§1)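 72 hr, 37 degree celsius; NPC 8-pt / MIPE 11-pt dose response; compound pinned in DMSO; CellTiter-Glo, 10 min RT, luminescence; normalized to no-cell and DMSO controls.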
In general terms: In qHTS, concentration-response curves come from the screen itself.

For the next experiment, the system named is MCC-13. Described as above. The conditions noted are these: MCC and control cell lines, CellTiter-Glo viability, 72 h; series mostly up to 46 µM. An outline of the steps:
as §1

For a further experiment, the system named is MCC-26. The experiment is described as above. The conditions noted are these: MCC and control cell lines, CellTiter-Glo viability, 72 h; series mostly up to 46 µM. A digest of the protocol: as §1
In general terms: ATP-based viability assays read luminescence as a measure of living cells.

The subject of a further experiment is MKL-1. The experiment is described as above. The conditions noted are these: MCC and control cell lines, CellTiter-Glo viability, 72 h; series mostly up to 46 µM. An outline of the steps:
as §1

For another experiment, the system named is MKL-2. The description is as above. The following applies: MCC and control cell lines, CellTiter-Glo viability, 72 h; series mostly up to 46 µM. A digest of the protocol:
as §1

The next experiment has as its system UISO. The experiment is described as above. The conditions noted are these: MCC and control cell lines, CellTiter-Glo viability, 72 h; series mostly up to 46 µM. An outline of the steps:
as §1

The subject of another experiment is WaGa. The description is as above. The conditions noted are these: MCC and control cell lines, CellTiter-Glo viability, 72 h; series mostly up to 46 µM. An outline of the steps:
as §1

The test system of a further experiment is C33A. The experiment can be described thus: Primary qHTS to identify gynecologic anti-cancer compounds using libraries of approved drugs and bioactive compounds (AID 1345084). Further: nearly all actives have a fitted effect of over 55% in size. Further: potency means the concentration at half of the fitted maximal effect. The conditions noted are these: Gynecologic cancer cell panel viability, ATPlite luminescence, 48 h; series mostly up to 57.5 µM. A digest of the protocol: (§2)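 Cells, 1,000 per well, were allowed to settle for 16 h at 37 C before compound addition. Five concentrations were tested for 48 h, and viability was read by ATPlite luminescence after 15 min at room temperature.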

The test system of another experiment is CAOV3. The experiment is described as above. The conditions noted are these: Gynecologic cancer cell panel viability, ATPlite luminescence, 48 h; series mostly up to 57.5 µM. An outline of the steps:
as §2

The subject of a further experiment is CASKI. The experiment is described as above. The conditions noted are these: Gynecologic cancer cell panel viability, ATPlite luminescence, 48 h; series mostly up to 57.5 µM. A digest of the protocol: as §2
The test system of the next experiment is Es-2. Described as above. The following applies: Gynecologic cancer cell panel viability, ATPlite luminescence, 48 h; series mostly up to 57.5 µM. An outline of the steps:
as §2

The test system of another experiment is HeLa. Described as above. The following applies: Gynecologic cancer cell panel viability, ATPlite luminescence, 48 h; series mostly up to 57.5 µM. A digest of the protocol:
as §2

The next experiment concerns Hek293T. The experiment is described as above. The following applies: Gynecologic cancer cell panel viability, ATPlite luminescence, 48 h, control line for the selectivity index; series mostly up to 57.5 µM. A digest of the protocol:
as §2

For the next experiment, the system named is JEG-3. The experiment is described as above. The conditions noted are these: Gynecologic cancer cell panel viability, ATPlite luminescence, 48 h; series mostly up to 57.5 µM. A digest of the protocol: as §2
The next experiment concerns OV90. Described as above. The following applies: Gynecologic cancer cell panel viability, ATPlite luminescence, 48 h; series mostly up to 57.5 µM. An outline of the steps: as §2
Another experiment relates to PA-1. The experiment is described as above. The conditions noted are these: Gynecologic cancer cell panel viability, ATPlite luminescence, 48 h; series mostly up to 57.5 µM. An outline of the steps:
as §2

In a further experiment the test system is SKOV3. Described as above. The conditions noted are these: Gynecologic cancer cell panel viability, ATPlite luminescence, 48 h; series mostly up to 57.5 µM. A digest of the protocol:
as §2

A further experiment deals with Tov-21-G. The experiment is described as above. The conditions noted are these: Gynecologic cancer cell panel viability, ATPlite luminescence, 48 h; series mostly up to 57.5 µM. An outline of the steps: as §2
A further experiment relates to NIH3T3. The experiment can be described thus: qHTS assay to identify novel small-molecules to repurpose for Merkel cell carcinoma treatment (AID 1296009). Further: nearly all actives have a fitted effect of over 60% in size. The following applies: MCC and control cell lines, CellTiter-Glo viability, 72 h; at 44.8 µM (top of the series). A digest of the protocol:
as §1

Turning to `Cc1cn([C@H]2C[C@H](F)[C@@H](CO)O2)c(=O)[nH]c1=O`, in the experiment with HACAT, the outcome was inactive. Further, the Potency result in the experiment with MCC-13, with MCC-26, in the experiment with MKL-1, in the experiment on MKL-2, with UISO and in the experiment on WaGa was “inactive” each time. Also, the Potency entry in the experiment on C33A, in the experiment with CAOV3, in the experiment with CASKI, in the experiment with Es-2, in the experiment with HeLa and with Hek293T was “inactive” throughout. Further, the Potency entry in the experiment on JEG-3, with OV90, in the experiment with PA-1, in the experiment with SKOV3 and in the experiment with Tov-21-G was “inactive” throughout.
As for `CC(=O)OCC(=O)[C@H]1CC[C@H]2[C@@H]3CCC4=CC(=O)CC[C@]4(C)[C@H]3CC[C@]12C`, the result with HACAT was inactive. Besides, the Potency entry in the experiment on MCC-13, in the experiment on MCC-26, in the experiment with MKL-1, with MKL-2, in the experiment with UISO and in the experiment with WaGa was “inactive” throughout. For the same compound, the Potency entry with C33A, in the experiment on CAOV3, in the experiment with CASKI, with Es-2, with Hek293T and in the experiment on JEG-3 was “inactive” in each case. Moreover, the Potency entry with OV90, in the experiment on SKOV3 and in the experiment with Tov-21-G was “inactive” throughout. Also, the Potency with HeLa is 11.2 µM (active).
For the compound `NC1CCN(c2nc3c(cc2F)c(=O)c(C(=O)O)cn3-c2ccc(F)cc2F)C1` (stereo unspecified), the result in the experiment with HACAT and in the experiment on NIH3T3 was inactive. In addition, the Potency result in the experiment with MCC-13, with MCC-26, with MKL-1, in the experiment with MKL-2, with UISO and with WaGa was “inactive” each time. Besides, the Potency entry in the experiment on C33A, in the experiment with CAOV3, in the experiment on CASKI, with Es-2, in the experiment with HeLa and in the experiment on Hek293T was “inactive” each time. Also, the Potency result in the experiment on JEG-3, in the experiment on OV90, with PA-1, with SKOV3 and in the experiment on Tov-21-G was “inactive” throughout.
On to `CC(C)(C)CC(C)(C)c1ccc(O)c(-n2nc3ccccc3n2)c1`, for which the outcome in the experiment with HACAT was inactive. The Potency entry with MCC-13, in the experiment with MCC-26, in the experiment with MKL-1, in the experiment with MKL-2, in the experiment on UISO and in the experiment with WaGa was “inactive” in each case. In addition, the Potency entry in the experiment on C33A, in the experiment on CAOV3, in the experiment with CASKI, in the experiment with Es-2, in the experiment with HeLa and in the experiment with Hek293T was “inactive” throughout. Moreover, the Potency result in the experiment on JEG-3, in the experiment on OV90, in the experiment on PA-1, with SKOV3 and in the experiment on Tov-21-G was “inactive” throughout.
On to `CCOC(=O)[C@H](CCc1ccccc1)N[C@@H](C)C(=O)N1[C@H](C(=O)O)C[C@@H]2CCC[C@@H]21`, for which the compound was classed as inactive with HACAT. The Potency result in the experiment with MCC-13, in the experiment on MCC-26, in the experiment on MKL-1, with MKL-2, in the experiment with UISO and with WaGa was “inactive” each time. Also, the Potency entry with C33A, with CAOV3, with CASKI, with Es-2, in the experiment with HeLa and in the experiment on Hek293T was “inactive” throughout. In addition, the Potency entry in the experiment with JEG-3, with OV90, in the experiment on PA-1, in the experiment with SKOV3 and in the experiment on Tov-21-G was “inactive” each time.
For `CN1CCN(c2c(F)cc3c(=O)c(C(=O)O)cn4c3c2SCC4)CC1`, the compound was classed as inactive in the experiment with HACAT. The Potency result with MCC-13, with MCC-26, with MKL-1, with MKL-2, with UISO and in the experiment with WaGa was “inactive” throughout. Also, the Potency entry with C33A, in the experiment on CAOV3, with CASKI, in the experiment with Es-2, in the experiment on HeLa and in the experiment on Hek293T was “inactive” each time. The Potency entry in the experiment on JEG-3, in the experiment on OV90, with PA-1, in the experiment with SKOV3 and with Tov-21-G was “inactive” throughout.
Turning to `O=C(Nc1ccccc1)OCC(CN1CCCCC1)OC(=O)Nc1ccccc1` (stereo unspecified), in the experiment with HACAT, the call was inactive. Further, the Potency result in the experiment on MCC-13, in the experiment on MCC-26, in the experiment on MKL-1, in the experiment on MKL-2, in the experiment on WaGa and with C33A was “inactive” each time. Also, the Potency result in the experiment with CASKI, in the experiment with Es-2, in the experiment with HeLa, in the experiment with JEG-3, in the experiment with PA-1 and in the experiment on Tov-21-G was “inactive” throughout.
